MEP2-GFP yeast: yeast TOR pathway MEP2-GFP modulation. GFP response vs DMSO, % at 10 µM. S. cerevisiae MEP2-GFP strain, flow cytometry GFP, 3 h; 100% = DMSO control level. 0.51% of 330,000 active;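 active = GFP response versus DMSO above a set limit, roughly screen mean plus 3 SD, cut at about 180% in these data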;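 also: median GFP fluorescence of the barcode-gated MEP2-GFP cells per well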
AGP1 TOR yeast: yeast TOR pathway AGP1-GFP modulation | S. cerevisiae AGP1-GFP multiplex flow cytometry, 3 h; GFP as percent of DMSO wells | GFP response vs DMSO, % at 10 µM | 0.02% of 320,000 active;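 active = GFP response relative to DMSO above a set limit, near screen average plus 3 SD, cut at about 150% in these data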;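 also: median GFP channel fluorescence of the gated AGP1 strain per well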
LAP4-GFP MLPCN: alters LAP4-GFP fluorescence in TOR pathway yeast screen; S. cerevisiae LAP4-GFP multiplex, flow cytometry GFP, 3 h; median GFP as percent of DMSO wells; 0.34% of 320,000 active; GFP response vs DMSO, % at 10 µM;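 active = GFP response vs DMSO above a set limit, about the screen mean plus 3 SD, cut at about 150% in these data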
RPL19A-GFP yeast: modulators of TOR pathway RPL19A-GFP in S. cerevisiae; S. cerevisiae RPL19A-GFP strain, flow cytometry, 3 h; hits give low values; percent response vs DMSO, % at 10 µM; 0.3% of 330,000 active; AID 2025;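 active = percent response vs DMSO below 50%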;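 also: median channel GFP fluorescence of the barcoded RPL19A-GFP strain; lower means less RPL19A-GFP as with rapamycin TOR inhibition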
Pemphigus Ab inh: human desmoglein-3 autoantibody binding inhibition | AID 588358 | P32926 | 0.48% of 310,000 active | DSG3-coupled beads, scFv-anti-DSG3-GFP binding, flow cytometry; hits give low values | binding (percent of control), % at 10 µM;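 active = binding more than 3 SD below its plate's average and above zero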;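 also: hits lower antibody fragment binding to DSG3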
Target sequence (P32926 whole entry, looked up, the tested form may be a part): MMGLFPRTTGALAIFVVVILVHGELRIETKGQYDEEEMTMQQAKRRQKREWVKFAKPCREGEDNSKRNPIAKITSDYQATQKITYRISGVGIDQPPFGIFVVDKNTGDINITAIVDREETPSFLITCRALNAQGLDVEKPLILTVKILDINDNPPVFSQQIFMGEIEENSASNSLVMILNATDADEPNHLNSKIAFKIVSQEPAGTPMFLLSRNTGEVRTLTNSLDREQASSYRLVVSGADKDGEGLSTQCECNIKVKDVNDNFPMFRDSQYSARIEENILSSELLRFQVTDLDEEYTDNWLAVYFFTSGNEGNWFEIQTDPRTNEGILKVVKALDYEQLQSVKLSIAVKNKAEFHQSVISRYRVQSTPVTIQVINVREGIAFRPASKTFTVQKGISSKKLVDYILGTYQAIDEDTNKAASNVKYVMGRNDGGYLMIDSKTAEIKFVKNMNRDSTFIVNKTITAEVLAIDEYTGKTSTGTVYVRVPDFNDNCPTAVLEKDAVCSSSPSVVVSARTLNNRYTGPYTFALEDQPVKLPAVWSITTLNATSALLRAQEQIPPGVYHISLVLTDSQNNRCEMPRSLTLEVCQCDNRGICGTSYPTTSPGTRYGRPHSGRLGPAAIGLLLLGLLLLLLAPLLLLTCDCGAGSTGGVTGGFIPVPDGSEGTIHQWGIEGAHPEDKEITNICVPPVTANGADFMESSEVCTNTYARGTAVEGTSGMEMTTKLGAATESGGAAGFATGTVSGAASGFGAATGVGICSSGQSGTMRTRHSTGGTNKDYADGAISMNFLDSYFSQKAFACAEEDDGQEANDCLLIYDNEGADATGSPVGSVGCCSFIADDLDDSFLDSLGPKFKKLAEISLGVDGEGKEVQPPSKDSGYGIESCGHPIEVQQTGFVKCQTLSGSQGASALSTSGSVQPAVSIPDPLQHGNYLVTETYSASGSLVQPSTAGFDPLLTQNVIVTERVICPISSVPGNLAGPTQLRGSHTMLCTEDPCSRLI
CIT2 TOR yeast: modulators of TOR pathway CIT2-GFP in S. cerevisiae. S. cerevisiae CIT2-GFP strain, flow cytometry, 3 h; 100 means same as DMSO wells. 0.065% of 320,000 active. AID 2029. GFP response vs DMSO, % at 10 µM;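 active = GFP response relative to DMSO above a set limit, near the screen mean plus 3 SD, cut at about 150% in these data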;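 also: ratio of well median GFP fluorescence to mean of DMSO wells on the plate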
LAP4-GFP pick2: yeast LAP4-GFP modulation, second cherry pick; GFP response vs DMSO, % at 10 µM; S. cerevisiae LAP4-GFP strain, flow cytometry GFP, 3 h; 20% of 590 active; shares compounds with LAP4-GFP MLPCN;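 active = GFP signal as percent of the solvent control above about 150%, meaning raised reporter expression, limit read from the data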
MEP2 cherry2: reconfirmed MEP2-GFP TOR pathway modulator in yeast; GFP response vs DMSO, % at 10 µM; shares compounds with LAP4-GFP MLPCN; S. cerevisiae MEP2-GFP strain, flow cytometry GFP, 3 h; 10% of 590 active;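 active = GFP signal above 150% of the solvent control wells, that is a rise of more than half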;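 also: median channel GFP fluorescence of all gated yeast cells per well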
RPL19A-GFP pick2: second confirmation of modulators of TOR reporter RPL19A-GFP in yeast. GFP response vs DMSO, % at 10 µM. AID 2623. S. cerevisiae RPL19A-GFP strain, flow cytometry GFP, 3 h; hits give low values; 100% means same as DMSO wells. 3% of 590 active. shares compounds with LAP4-GFP MLPCN;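 active = under 65% GFP response relative to DMSO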;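 also: median GFP channel fluorescence per well over the all cells gate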
CIT2-GFP pick2: second confirmation of modulators of TOR reporter CIT2-GFP in yeast; shares compounds with LAP4-GFP MLPCN; S. cerevisiae CIT2-GFP strain, flow cytometry GFP, 3 h; DMSO control wells read 100%; GFP response vs DMSO, % at 10 µM; 8% of 590 active; AID 2624;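 active = GFP response vs DMSO above about 150%, limit read from the data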;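 also: median green fluorescence per well over all gated yeast cells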
AGP1-GFP pick2: reconfirmed modulator of AGP1-GFP TOR reporter in yeast; shares compounds with LAP4-GFP MLPCN; S. cerevisiae AGP1-GFP strain, flow cytometry GFP, 3 h; percent response vs DMSO, % at 10 µM; 590 tested, under 10 active;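 active = over 150 percent of DMSO response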;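 also: median GFP channel fluorescence over all cells without mother daughter split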
Yeast autofluor: compound is autofluorescent in yeast s288c cells; 610 tested, under 10 active; fluorescence change (kMESF span) at 33 µM; shares compounds with LAP4-GFP MLPCN; S. cerevisiae s288c, 520 nm autofluorescence, flow cytometry, 3 h; hits give high values; zero means same as solvent-only cells;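 active = fluorescence span over the dose series, or activity score, above about 33, limit read from the data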
s288c autofl DR: yeast s288c autofluorescence artifact in dose response | shares compounds with LAP4-GFP MLPCN | S. cerevisiae s288c parental, compound autofluorescence, flow cytometry, 3 h | fluorescence change (span) at 33 µM | 110 tested, under 10 active | AID 488829;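 active = fluorescence change span, or the activity score built from it, above 25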
TORC1 bypass: wildtype yeast growth loss with TORC1 bypass cells unaffected | shares compounds with LAP4-GFP MLPCN | S. cerevisiae BY4741 spot growth rating, 48-72 h; hits give low values | growth rating (0-3) at 30 µM | 120 tested, under 10 active;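 active = growth rating at most 1 for wild type yeast while the TORC1 bypass strain still grows fully, rated 3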
Large screens that a line does not name were inactive (follow-up assays come after a bar, where shown); [ ] = dose if it differs, or a comment. Hits are enriched below; roughly 1.2% of the tested compounds scored in any of these assays.

CCC1(c2ccccc2)CN(C)C1=O (configuration not stated)	none (no result: MEP2-GFP yeast, AGP1 TOR yeast, LAP4-GFP MLPCN, RPL19A-GFP yeast, CIT2 TOR yeast)
O=C1C(Cl)=C(Nc2ccccc2O)C(=O)N1c1ccccc1	none | Yeast autofluor inactive
COc1cc(/C=C2\CC/C(=C\c3cc(OC)c(O)c(OC)c3)C2=O)cc(OC)c1O	MEP2-GFP yeast 184 | LAP4-GFP pick2 inactive | MEP2 cherry2 inactive | RPL19A-GFP pick2 inactive | CIT2-GFP pick2 165 | AGP1-GFP pick2 inactive | Yeast autofluor inactive
CCn1c(=O)c([N+](=O)[O-])c(NCc2ccco2)c2ccccc21	LAP4-GFP MLPCN 201[may fluoresce green] | LAP4-GFP pick2 inactive | MEP2 cherry2 inactive | RPL19A-GFP pick2 inactive | CIT2-GFP pick2 inactive | AGP1-GFP pick2 inactive
Cc1ccc(C(=O)O/N=C(\N)Cc2ccc([N+](=O)[O-])cc2)c(Cl)c1	none (no result: Pemphigus Ab inh)
Cc1c(OCC(F)(F)F)ccnc1CS(=O)c1nc2ccccc2[nH]1 (configuration not stated)	LAP4-GFP MLPCN 158 | LAP4-GFP pick2 inactive | MEP2 cherry2 inactive | RPL19A-GFP pick2 inactive | CIT2-GFP pick2 inactive | AGP1-GFP pick2 inactive
CCOc1ccc(NS(=O)(=O)c2ccc(C(=O)NCC(c3ccco3)N3CCCC3)cc2)cc1 (configuration not stated)	none
CCCCNc1c2c3c(cccc3n(C)c1=O)C(=O)c1ccccc1-2	LAP4-GFP MLPCN 171 | LAP4-GFP pick2 322 | MEP2 cherry2 inactive | RPL19A-GFP pick2 inactive | CIT2-GFP pick2 inactive | AGP1-GFP pick2 inactive | Yeast autofluor inactive
O=[N+]([O-])c1ccc(S(=O)(=O)c2cccc(C(F)(F)F)c2)nc1	none (no result: AGP1 TOR yeast, LAP4-GFP MLPCN, CIT2 TOR yeast) | Yeast autofluor inactive | s288c autofl DR inactive | TORC1 bypass inactive
COc1ccc(NC(=O)c2cccc3c2C(=O)N(C2CCCCC2)C3)cc1	none (no result: Pemphigus Ab inh)
COc1ccc(N2CCN(C(=O)c3ccccc3)CC2)c([N+](=O)[O-])c1	LAP4-GFP MLPCN 189 | Yeast autofluor inactive
COc1ccc(/C=C(/NC(=O)c2ccco2)C(=O)NCc2ccco2)cc1	none (no result: MEP2-GFP yeast, AGP1 TOR yeast, LAP4-GFP MLPCN, RPL19A-GFP yeast, CIT2 TOR yeast)
O=C(C#Cc1cccc([N+](=O)[O-])c1)c1ccccc1	LAP4-GFP MLPCN 171 | Yeast autofluor inactive
CC(=O)c1ccc(N2CCN(C(=O)c3ccccc3SCC(=O)NCc3ccco3)CC2)c(F)c1	none (no result: MEP2-GFP yeast, AGP1 TOR yeast, LAP4-GFP MLPCN, RPL19A-GFP yeast, CIT2 TOR yeast)
CC(C)(C)C1CCc2sc(-c3nnc(CCl)o3)cc2C1 (configuration not stated)	none | LAP4-GFP pick2 inactive | MEP2 cherry2 inactive | RPL19A-GFP pick2 inactive | CIT2-GFP pick2 inactive | AGP1-GFP pick2 inactive
COc1ccc(CCNC(=O)COc2cccc(-n3cnnn3)c2)cc1	none (no result: MEP2-GFP yeast, AGP1 TOR yeast, LAP4-GFP MLPCN, RPL19A-GFP yeast, CIT2 TOR yeast)
CC(C)(C)c1cc(C(c2cccnc2)N2CCN(CCO)CC2)cc(C(C)(C)C)c1O (configuration not stated)	LAP4-GFP MLPCN 160.6 | Yeast autofluor inactive
O=S(=O)(CCN(CCS(=O)(=O)C(F)(F)F)CC1CCCO1)C(F)(F)F (configuration not stated)	LAP4-GFP MLPCN 243.4 | Yeast autofluor inactive | s288c autofl DR inactive | TORC1 bypass inactive
COC(=O)c1cccc(-c2noc(-c3ccccc3F)n2)c1	none
OCCC#Cc1c(-c2ccsc2)sc2ccccc12	LAP4-GFP MLPCN 159.2 | LAP4-GFP pick2 inactive | MEP2 cherry2 inactive | RPL19A-GFP pick2 inactive | CIT2-GFP pick2 inactive | AGP1-GFP pick2 inactive
Cc1ccc(NC(=O)c2cc(N3C(=O)C=CC3=O)ccc2Cl)cc1C	Pemphigus Ab inh 88.7 | LAP4-GFP pick2 156.3 | MEP2 cherry2 167.7 | RPL19A-GFP pick2 inactive | CIT2-GFP pick2 inactive | AGP1-GFP pick2 inactive | Yeast autofluor inactive
Cc1c(C(=O)NCc2ccc3c(c2)OCO3)sc2nc(-c3ccc(F)cc3)cn12	none
O=C(N/N=C/c1cccs1)c1ccccn1	none
Cc1nn2c(-c3ccncc3)nnc2c2ccccc12	none (no result: Pemphigus Ab inh) | LAP4-GFP pick2 inactive | MEP2 cherry2 inactive | RPL19A-GFP pick2 65 | CIT2-GFP pick2 inactive | AGP1-GFP pick2 inactive | Yeast autofluor inactive | s288c autofl DR inactive | TORC1 bypass inactive
O=C(O)/C=C/C(=O)c1ccc2c(c1)CCc1ccccc1-2	LAP4-GFP MLPCN 226 | LAP4-GFP pick2 inactive | MEP2 cherry2 165 | RPL19A-GFP pick2 inactive | CIT2-GFP pick2 inactive | AGP1-GFP pick2 inactive | Yeast autofluor inactive
CCOC(=O)C1=CN(Cc2ccco2)S(=O)(=O)N(CC)C1c1ccccc1 (configuration not stated)	none (no result: MEP2-GFP yeast, AGP1 TOR yeast, LAP4-GFP MLPCN, RPL19A-GFP yeast, CIT2 TOR yeast)
CC(=O)N1CCc2cc(S(=O)(=O)CCC(=O)NCc3ccc(F)cc3)ccc21	none | LAP4-GFP pick2 inactive | MEP2 cherry2 inactive | RPL19A-GFP pick2 inactive | CIT2-GFP pick2 inactive | AGP1-GFP pick2 inactive
CC(OC(=O)c1ccco1)C(=O)Nc1nc(-c2ccccc2)cs1 (configuration not stated)	LAP4-GFP MLPCN 177 | LAP4-GFP pick2 inactive | MEP2 cherry2 inactive | RPL19A-GFP pick2 inactive | CIT2-GFP pick2 inactive | AGP1-GFP pick2 inactive | Yeast autofluor inactive

Screening results (PubChem)
